High-throughput results (PubChem)
KCNQ2 pot – enhances the rat KCNQ2 potassium channel; B-score at 10 µM; AID 2239; CHO-K1 KCNQ2, FluxOR thallium flux fluorescence; active compounds read high; 0.54% of 310,000 active;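 active means fluorescence ratio B-score at least 3 SD of library B-scores, with initial fluorescence B-score within 3 of them, cut at about 5.3 in these data; same plate scores as AID 2156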;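 further: B-score of peak minus minimum over baseline fluorescence ratio after K+ and Tl+ stimulus; positive B-score means potentiation of KCNQ2 with more thallium influx and brighter signal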
Target sequence (O88943 whole entry, looked up): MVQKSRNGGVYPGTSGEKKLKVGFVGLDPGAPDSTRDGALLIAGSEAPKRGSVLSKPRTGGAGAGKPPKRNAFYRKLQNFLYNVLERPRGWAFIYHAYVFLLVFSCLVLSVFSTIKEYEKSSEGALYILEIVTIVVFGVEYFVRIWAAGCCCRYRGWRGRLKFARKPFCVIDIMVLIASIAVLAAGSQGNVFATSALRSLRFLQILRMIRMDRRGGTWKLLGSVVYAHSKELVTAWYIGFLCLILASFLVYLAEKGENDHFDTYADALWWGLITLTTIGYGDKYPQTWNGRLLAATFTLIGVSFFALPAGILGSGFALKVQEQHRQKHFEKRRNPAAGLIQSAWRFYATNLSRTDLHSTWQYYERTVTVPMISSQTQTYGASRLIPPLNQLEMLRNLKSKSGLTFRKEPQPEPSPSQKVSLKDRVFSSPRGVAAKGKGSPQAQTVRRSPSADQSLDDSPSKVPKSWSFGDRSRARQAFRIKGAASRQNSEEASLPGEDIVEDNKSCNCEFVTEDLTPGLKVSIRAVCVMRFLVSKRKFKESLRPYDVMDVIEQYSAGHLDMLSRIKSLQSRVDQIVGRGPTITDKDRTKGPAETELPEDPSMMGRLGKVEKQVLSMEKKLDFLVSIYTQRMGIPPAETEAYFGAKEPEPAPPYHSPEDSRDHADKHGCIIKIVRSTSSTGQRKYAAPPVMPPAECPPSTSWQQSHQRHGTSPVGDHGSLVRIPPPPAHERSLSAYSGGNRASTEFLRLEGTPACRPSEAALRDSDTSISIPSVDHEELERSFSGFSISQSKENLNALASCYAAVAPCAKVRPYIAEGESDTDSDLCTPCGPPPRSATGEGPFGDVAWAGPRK
KCNQ2 inh – KCNQ2 (rat) channel inhibition; CHO-K1 KCNQ2, FluxOR thallium flux, 20 min; active compounds read low; 1.1% of 310,000 active; O88943; B-score at 10 µM; AID 2156;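 active means fluorescence ratio B-score at most minus 3 library SDs, with starting brightness B-score within 2 library SDs, cut at about -5.5 in these data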
Hits are given with their value; i = inactive; nt = not tested or not shown. Compounds with a hit are over-represented: about 1.6% of the library has one in this group of screens.

SMILES	KCNQ2 pot	KCNQ2 inh
O=C(O)c1cc(S(=O)(=O)Nc2ccccc2Cc2ccccc2)ccc1Cl	i	-8.1
CCOC(=O)c1c(NC(=O)COC(=O)CCOc2ccccc2C)sc(C(=O)NC)c1C	nt	i
CN1CCN(c2c(/C=N/O)c3ccccc3n2C)CC1	i	i
O=C(CNC(=O)c1cccs1)N=Nc1c(O)[nH]c2ccc([N+](=O)[O-])cc12	i	i
CO/N=C\CC(=O)Nc1ccc(Oc2ccccc2)cc1	i	i
COc1ccccc1CCNS(=O)(=O)CCNC(=O)c1ccccc1	i	i
CCOC(=O)c1cc2c(=O)n3ccccc3nc2n(CCOC)c1=NC(=O)C(C)(C)C	9.69	i
CCOC(=O)CC1(NC(=O)c2cc(COc3cccc(OC)c3)on2)CCCCC1	i	-7
CC(C)(CNc1ccc(S(=O)(=O)C(F)(F)F)cc1[N+](=O)[O-])N1CCOCC1	nt	i
CCCCC(=O)Nc1cc(C)c(NC(=O)c2ccco2)cn1	i	i
C=CCn1cn[nH]c1=S	i	-8.3
C=CCn1c(SCc2c(C)noc2C)nc2sc(C)c(C)c2c1=O	i	-6.5
Cc1cccc(Oc2ccccc2NC(=O)CN2C(=O)NC3(CCCC3)C2=O)c1	i	i
CCN1C(=O)C(CC(=O)Nc2ccc(OC)cc2)N(CCc2ccc(F)cc2)C1=S (configuration not stated)	i	-7.5
O=C1NN(c2ccccc2)C(=O)/C1=C\c1coc2ccc(O)cc2c1=O	i	-5.7
Brc1ccccc1OCCN1CCCC1	i	i
O=C(c1ccccc1Cc1ccccc1)N1CCN(S(=O)(=O)c2ccccc2Br)CC1	nt	i
O=C(NC(=S)N1CCN(Cc2ccc3c(c2)OCO3)CC1)c1cccc(Br)c1	9.47	i
CS(=O)(=O)c1ccc(-c2csc(-c3cccnc3)n2)cc1	i	i
Cc1nc(CNS(=O)(=O)c2ccc(F)cc2)cs1	nt	i
Cc1c(NC(=S)NC(=O)c2ccc(Br)o2)c(=O)n(-c2ccccc2)n1C	nt	i
CCOc1cccc(-c2c(C(=O)N/N=C(\C)c3cccnc3)nnn2-c2nonc2N)c1	i	i
CCOC(=O)[C@@H]1[C@H]2COc3ccccc3[C@@H]2N2C(=O)N(c3ccc(C)cc3)C(=O)[C@]12C	i	i
Cc1onc(-c2ccccc2)c1C(=O)NC(=S)Nc1sc2c(c1C#N)CCC(C)C2 (configuration not stated)	10	i
S=C(NCc1cccnc1)Nc1ccc(Oc2ccccc2)cc1	i	i
SMILES	KCNQ2 pot	KCNQ2 inh
Cc1c(C(=O)N2CCCC2)c(S(=O)(=O)Nc2ccccc2)c(C)n1C	nt	i
Cc1ccc(C(=O)NCCCc2ccccc2)c(Cl)c1	nt	i
COc1ccccc1/C=C(\C#N)C(=O)c1cccn1C	nt	i
COc1ccc(C2CC(=O)c3cnc(Nc4cc(C)cc(C)c4)nc3C2)cc1 (configuration not stated)	i	-5.9
Cc1ccc(NC(=S)N(Cc2ccco2)C(C)c2cccs2)c(Cl)c1 (configuration not stated)	i	-6.2
CCC(=O)OCc1c(C(F)(F)F)nn(C)c1Sc1ccc(Cl)cc1	nt	i
CC1CC(C)CN(c2ccc(C(=O)OCC(=O)NC3CCCc4ccccc43)cc2[N+](=O)[O-])C1 (configuration not stated)	i	-7.8
CC12CCC(=O)N1C(C(=O)Nc1nc3ccc(Cl)cc3s1)CS2 (configuration not stated)	i	-6
O=c1c2oc3nc4c(cc3c2ncn1CCCc1ccccc1)CCCC4	i	i
Cc1ccc(SCc2cc(-c3ccc(Cl)cc3)on2)cc1	nt	i
CC1CCCCN1C(=S)NCc1ccco1 (configuration not stated)	i	i
c1ccc(CCc2nn3c(C4COc5ccccc5O4)nnc3s2)cc1 (configuration not stated)	i	-6.1
COc1ccccc1Nc1nc(NCCO)c2ccccc2n1	i	i
CCCCOc1ccc(Cc2c(Cl)nc(SC)nc2N2CCOCC2)cc1	nt	i
O=C(CN1CCN(c2ccccn2)CC1)Nc1ccccc1Br	nt	i
CCn1c(SCC(=O)NC(=O)c2ccccc2OC)nc2ccccc21	i	i
O=C(CCCCCN1C(=O)[C@@H]2Cc3ccccc3CN2C1=O)Nc1cccc(F)c1	i	-5.8
CCC(NC(=S)NCc1ccc(F)cc1)c1ccc(C)cc1 (configuration not stated)	i	i
Cc1cc2c(ncn2C)c(NS(=O)(=O)c2ccc(F)cc2)c1C	i	i
COc1ccccc1OCCCOc1c(Cl)cc(C)cc1Cl	i	i
CC(=O)Nc1cc(C(F)(F)F)ccc1N1CCOCC1	i	i
CC(C)COc1ccc(-c2nnc(-c3ccco3)o2)cc1	i	i
COc1cc([N+](=O)[O-])ccc1NC(=O)NNC(=O)C(C)Oc1ccc(F)cc1F (configuration not stated)	nt	i
O=C(Nc1ccc(F)cc1)C1CC2CCC1C2 (configuration not stated)	i	i
CC(=O)N(C)c1cccc(-c2ccc3nnc(C)n3n2)c1	nt	i
SMILES	KCNQ2 pot	KCNQ2 inh
Cc1ccc(-n2nc3c(c2NC(=O)/C=C\c2ccc4c(c2)OCO4)CSC3)c(C)c1	nt	i
CCOc1ccc(Nc2nnc(SCc3nc4ccccc4c(=O)[nH]3)s2)cc1	i	i
Cc1cc(C)c(C#N)c(SCC(=O)c2cc(C)n(CCc3ccccc3)c2C)n1	i	-6.44
O=C(Nc1cccc(Cl)c1)c1cccc(N2C(=O)C3CC=CCC3C2=O)c1 (configuration not stated)	i	-6.03
Cc1ccc(NC(=O)C(C)Sc2nc(-c3ccccc3)cc(=O)[nH]2)cc1 (configuration not stated)	i	i
CC1CCc2c(sc3ncnc(SCC(=O)c4ccccc4)c23)C1 (configuration not stated)	i	i
COc1ccccc1NC(=O)c1cc(C)oc1C	nt	i
O=C(Nc1cc(SCCO)cc([N+](=O)[O-])c1)c1ccc(Br)o1	nt	i
Cc1ccc(S(=O)(=O)CC(O)COc2ccc(F)cc2Cl)cc1 (configuration not stated)	i	i
CN1CCN(C(=O)C2=C[C@@H](c3ccccc3)C[C@@H](OCCCCO)O2)CC1	i	i
CCOC(=O)c1cc(-c2ccco2)nc2c1c(C)nn2-c1ccccc1	i	-6.05
O=C(/C=C/c1ccc2c(c1)OCO2)NCCSCc1ccc(Cl)cc1Cl	i	-7.8
Cc1ccc(-c2csc(NC(=O)CCNC(=O)c3ccco3)n2)cc1	nt	i
CCn1c(=O)c(C(=O)NCc2cccnc2)c(O)c2ccccc21	i	i
CCOC(=O)Cn1nnc2c(sc3nc4c(c(-c5ccc(Cl)cc5)c32)CCC4)c1=O	i	-6.73
COc1ccc(CCNC(=O)C(C)n2nc(C)n3c(cc4occc43)c2=O)cc1OC (configuration not stated)	i	i
Cc1ccc(C)c(N2CCN(c3ncccc3[N+](=O)[O-])CC2)c1	i	-6.6
CCOC(=O)c1nn(C23CC4CC(CC(C4)C2)C3)c2c1C(=O)N(c1ccc(C)cc1)C2=O	i	-6.85
CCc1noc(C)c1C(=O)Nc1cc(S(=O)(=O)N2CCOCC2)ccc1N1CCN(CC)CC1	i	i
CCc1ccc(OCC(=O)N(CC)CC)cc1	nt	i
CCOC(=O)C1=C(c2ccccc2)NC(=O)NC1c1ccc(OC)c(OC)c1 (configuration not stated)	nt	i
